# Measurements published in PubChem BioAssay.
# System: PRMT1 (protein arginine N-methyltransferase 1)
# Assay: small molecules binding arginine methyltransferase PRMT1 – biochemical, small-molecule microarray, 635 nm fluorescence, primary screen (AID 1088)
# Conditions: higher = more signal
row,Compound,composite z-score
1,Cc1cc2c(nc1C)CCCCN2CC(O)CN1CCCc2nc(-c3ccc(Br)cc3)ccc21 (configuration not stated),0.829
2,CCOC(=O)CCN1C(=O)[C@H]2[C@H]3[C@H](O)[C@H](O)CC(=NOCC=C(C)CCC=C(C)C)[C@@H]3CC[C@H]2C1=O,0.316
3,CC(=O)OC[C@H]1O[C@@H](ON=C(C)CCN2CCCCc3nc(C)c(C)cc32)[C@H](OC(C)=O)[C@@H](OC(C)=O)[C@@H]1OC(C)=O,1.53
4,CC(=O)OC[C@H]1O[C@H](CCON=C(C)C)C=C[C@@H]1OC(C)=O,0.0126
5,CCCNC(=O)OC[C@H]1O[C@H](CCON=C[C@@H](NS(=O)(=O)c2ccc(C)cc2)[C@H](C)C=CCC(=O)OC)C=C[C@@H]1Oc1ccc(OC)cc1,0.409
6,CCCC[C@H]1CN2[C@@H](CC[C@@H](C)[C@@H]2c2ccc(Br)cc2)C(=O)O1,1.56
7,CCC1=NOC(CCC2CC(OC(=O)NCc3cccc4c3OCO4)CC3(CCCC(COC(=O)NCCc4ccc(Cl)cc4)O3)O2)C1 (configuration not stated),0.616
8,COc1ccc(O[C@H]2C=C[C@@H](C#Cc3ccccc3)O[C@@H]2CO)cc1,0.718
9,CC(C)CON=C1[C@H]2CCn3c(=O)n(C)c(=O)n3[C@H]2[C@H](O)[C@@H]2O[C@H]12,-0.117
10,COC(=O)[C@@H]1CC[C@H](C)[C@@H](c2ccc(Br)cc2)N1C[C@@H](O)CN=[N+]=[N-],0.382
11,COC(=O)[C@H](C)NC(=O)CCC1CC(OC(=O)NCCc2ccc(F)cc2)CC2(CCCC(COC(=O)NCc3ccccc3)O2)O1 (some centres not stated),1.53
12,O=C1C[C@H](c2ccccc2)[C@H](c2ccc(Br)cc2)O1,-0.146
